Experimental data as given in PubChem BioAssay (EPA / NIEHS).
Results filed as inconclusive are left out. A structure can be active in one record and inactive in another. Calls of active or inactive are those of the source. The calls were made as follows, unless noted: active = hit-call score of the fitted dose curve at least 0.9, where 1 is the maximum; inconclusive = response in the unintended direction; inactive = score below 0.9.

How the values were obtained:
[1] = read-out: glucuronosyltransferase (UGT1A1), UGT1A1 (gene 54658); test: CLD_UGT1A1_48hr: CellzDirect (CLD) Gene Expression Assay for glucuronosyltransferase (UGT1A1) at 48 hours (AID 2283709);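 also: actives increase expression relative to DMSO so potency refers to induction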
Outline: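 Human primary hepatocytes dosed daily for two days (0.2% DMSO vehicle), harvested at 48 h. UGT1A1 mRNA induction measured by quantitative nuclease protection assay with chemiluminescence; gain of signal versus DMSO; cytotoxicity flagged from morphology.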

[2] = Tanguay_ZF_120hpf_ActivityScore_legacy: (Legacy) Oregon State University Tanguay Lab 120 Hour Post-fertilization zebrafish Assay Score for Activity (AID 2283742);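 as to AC50: static exposure from 6 hpf until 120 hpf at 28 °C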
Outline: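 Tropical 5D wild-type zebrafish embryos, dechorionated with pronase at 4 hpf, were exposed singly from 6 hpf to 120 hpf statically at 28C in 0.64% DMSO. Malformations and mortality were scored as binary by brightfield, with the activity score combining 18 morphology components.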

[3] = CEETOX_H295R_MTT_cell_viability: Viability Assessment in the CeeTox HT-H295R MTT Assay (AID 2283718; active = hit-call score of the fitted dose curve at least 0.9, where 1 is the maximum; inactive = score below 0.9;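 as to AC50: curve fitted both ways so AC50 may mark viability loss or gain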)
Outline: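 H295R cells prestimulated 48 h with 10 uM forskolin, then exposed 48 h to test chemical (0.1% DMSO final). Viability by MTT (0.5 mg/ml, 4 h, 37 C), absorbance 570/650 nm; percent change versus DMSO, bidirectional fit.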

[4] = test system: zebrafish Androgen Receptor (AR), gene 100005148; test: ATG_zfAR_XSP1: Attagene TRANS-FACTORIAL Multi-Species (XSP1) HepG2 Assay for zebrafish Androgen Receptor (AR) (AID 2283771)
Outline: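 HepG2 cells were transiently transfected with a zebrafish AR-GAL4 reporter system and partially stimulated with 3 nM 6-alpha-fluorotestosterone. Reporter mRNA was measured after 24 h dosing by RT-PCR with capillary electrophoresis, and gain-of-signal was fitted relative to DMSO.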

[5] = molecular target: zebrafish Estrogen Receptor (ESR1), esr1 (gene 259252) (UniProt P57717); test: ATG_zfER1_XSP1: Attagene TRANS-FACTORIAL Multi-Species (XSP1) HepG2 Assay for zebrafish Estrogen Receptor (ESR1) (AID 2283772)
Outline: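 Exogenous chimeric receptor-GAL4 activity is measured in transiently transfected human HepG2 liver cells after 24 h compound exposure. Reporter transcripts are detected by RT-PCR and fluorescent capillary electrophoresis, analysed for signal gain relative to DMSO.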

[6] = molecular target: Luciferin 4-monooxygenase (Photinus pyralis) (UniProt P08659); test: CCTE_Simmons_QuantiLum_inhib_2: CCTE's Firefly Luciferase Inhibition Assay, Simmons Lab (AID 2283767);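 as to AC50: potency for inhibitors that lower luciferase luminescence relative to DMSO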
Outline: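 Counter-screen for nonspecific enzyme inhibition: purified firefly luciferase incubated 30 min at 37C with chemicals up to 87.5 uM final, then luminescence measured after luciferin/dATP injection; activity fitted against DMSO baseline.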

[7] = test system: chicken Androgen Receptor (AR), gene 422165; test: ATG_chAR_XSP1: Attagene TRANS-FACTORIAL Multi-Species (XSP1) HepG2 Assay for chicken Androgen Receptor (AR) (AID 2283768)
Outline: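 HepG2 cells transiently transfected with multiplexed GAL4-UAS reporter units expressing chimeric chicken AR-Gal4; 3 nM 6-alpha-fluorotestosterone for partial AR stimulation; 24 h after dosing, reporter mRNA by RT-PCR and capillary electrophoresis, gain-of-signal versus DMSO.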

[8] = STM_H9_OrnithineISnorm_perc: Stemina devTOX quickPredict H9 human embryonic stem cell (hESC)-based Assay for Ornithine (ORN) Metabolite Biomarker, Normalized (AID 2283712; active = hit-call score of the fitted dose curve at least 0.9, where 1 is the maximum; inactive = score below 0.9;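 also: ornithine released into spent medium during last day measured by mass spectrometry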)
Outline: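 Cells: undifferentiated H9 hESC. Dosing: 72 h, media replaced every 24 h. Sample: final 24-h conditioned media, 40% acetonitrile. Read: UPLC-HRMS ornithine area vs 13C standard, % DMSO control.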

[9] = STM_H9_CystineISnorm_perc: Stemina devTOX quickPredict H9 human embryonic stem cell (hESC)-based Assay for Cystine (CYSS) Metabolite Biomarker, Normalized (AID 2283713; active = hit-call score of the fitted dose curve at least 0.9, where 1 is the maximum; inactive = score below 0.9)
Outline: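 Secreted cystine was measured by UPLC-HRMS in H9 hESC medium after 72h compound exposure with 24-hourly replenishment. Values are standard-normalized areas relative to 0.1% DMSO.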

[10] = STM_H9_OrnCyssISnorm_ratio: Stemina devTOX quickPredict H9 human embryonic stem cell (hESC)-based Assay for Ornithine (ORN):Cystine (CYSS) Ratio (AID 2283714)
Outline: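 Undifferentiated H9 hESCs were exposed to compound for 72h with media and chemical replaced every 24h. Final 24-h conditioned media were deproteinized and analysed by UPLC-HRMS. ORN and CYSS peak areas were normalized to C13 internal standards and the ratio taken versus 0.1% DMSO.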

[11] = ArunA_CellTiter_hNC: Viability Assessment in the ArunA Biomedical's Oris Neural Crest (hNC) Cell Migration Assay (AID 2283752)
Outline: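 Viability of embryonic neural crest stem cells from the H9 line is scored 72 h after dosing, with DMSO as negative control and baseline. A drop in CellTiter Aqueous One signal indicates cytotoxicity.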

[12] = ArunA_CellTiter_hNP: Viability Assessment in the ArunA Biomedical's Oris Neural Crest (hNC) Cell Migration Assay (AID 2283753)
Outline: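 H9-derived hNP1 neuroprogenitors, 60,000/well on Matrigel, cultured 16 h, then 72 h chemical exposure in test medium. Cell titer via CellTiter Aqueous One; positive-direction fit vs DMSO.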

[13] = ArunA_Migration_hNC: ArunA Biomedical's Oris Neural Crest (hNC) Cell Migration Assay (AID 2283755)
Outline: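 Human H9-derived neural crest stem cells, 60,000/well on Matrigel, 16 h at 37C, then 72 h chemical exposure after seeding-stopper removal. Migration into detection zone read as calcein-AM fluorescence (ex494/em517), relative to DMSO.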

[14] = ArunA_NOG_NucleusCount: ArunA Biomedical's Neurite Outgrowth (NOG) Assay for Nucleus Count (AID 2283756)
Outline: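 Human H9-derived differentiated neurons were exposed for 48 h right after seeding. Hoechst-stained nuclei gated by size and intensity were counted by automated high-content imaging as viable neurons. Loss of signal vs DMSO.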

[15] = ArunA_NOG_NeuriteLength: ArunA Biomedical's Neurite Outgrowth (NOG) Assay for Neurite Length (AID 2283757)
Outline: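 Differentiated human H9-derived neurons were exposed for 48 h from seeding, then stained with Hoechst and βIII-tubulin. Automated high-content imaging gave total neurite length per valid neuron, counting processes >10 um. Loss of signal was scored versus DMSO.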

[16] = ArunA_NOG_NeuritesPerNeuron: ArunA Biomedical's Neurite Outgrowth (NOG) Assay for Neurites Per Neuron (AID 2283758)
Outline: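 Differentiated human H9-derived neurons exposed to chemicals for 48 h from seeding, then stained with Hoechst and βIII-tubulin/DyLight 488. Automated imaging counted neurites (processes >10 um) per valid neuron; loss of signal versus DMSO scored.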

[17] = test system: frog Androgen Receptor (AR), gene 399456; test: ATG_frAR_XSP1: Attagene TRANS-FACTORIAL Multi-Species (XSP1) HepG2 Assay for frog Androgen Receptor (AR) (AID 2283770)

Sequence of zebrafish Estrogen Receptor (ESR1), esr1 (gene 259252) (P57717 whole entry, looked up, the tested form may be a part): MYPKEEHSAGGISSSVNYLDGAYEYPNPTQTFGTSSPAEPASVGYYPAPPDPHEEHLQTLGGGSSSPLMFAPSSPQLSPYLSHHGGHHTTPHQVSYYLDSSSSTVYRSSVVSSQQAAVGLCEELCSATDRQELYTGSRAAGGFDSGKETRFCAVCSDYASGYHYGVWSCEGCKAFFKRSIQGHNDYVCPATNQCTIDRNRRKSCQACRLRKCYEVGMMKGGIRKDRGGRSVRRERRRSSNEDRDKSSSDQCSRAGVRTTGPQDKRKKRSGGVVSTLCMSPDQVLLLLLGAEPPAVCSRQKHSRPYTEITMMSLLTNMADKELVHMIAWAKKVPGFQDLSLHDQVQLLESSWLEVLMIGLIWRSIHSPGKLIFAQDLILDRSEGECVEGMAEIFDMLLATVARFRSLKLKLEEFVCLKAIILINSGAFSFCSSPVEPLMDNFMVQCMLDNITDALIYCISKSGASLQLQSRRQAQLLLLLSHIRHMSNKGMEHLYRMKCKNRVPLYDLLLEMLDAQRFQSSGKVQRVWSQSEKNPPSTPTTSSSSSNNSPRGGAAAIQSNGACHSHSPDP
Sequence of Luciferin 4-monooxygenase (Photinus pyralis) (P08659 whole entry, looked up): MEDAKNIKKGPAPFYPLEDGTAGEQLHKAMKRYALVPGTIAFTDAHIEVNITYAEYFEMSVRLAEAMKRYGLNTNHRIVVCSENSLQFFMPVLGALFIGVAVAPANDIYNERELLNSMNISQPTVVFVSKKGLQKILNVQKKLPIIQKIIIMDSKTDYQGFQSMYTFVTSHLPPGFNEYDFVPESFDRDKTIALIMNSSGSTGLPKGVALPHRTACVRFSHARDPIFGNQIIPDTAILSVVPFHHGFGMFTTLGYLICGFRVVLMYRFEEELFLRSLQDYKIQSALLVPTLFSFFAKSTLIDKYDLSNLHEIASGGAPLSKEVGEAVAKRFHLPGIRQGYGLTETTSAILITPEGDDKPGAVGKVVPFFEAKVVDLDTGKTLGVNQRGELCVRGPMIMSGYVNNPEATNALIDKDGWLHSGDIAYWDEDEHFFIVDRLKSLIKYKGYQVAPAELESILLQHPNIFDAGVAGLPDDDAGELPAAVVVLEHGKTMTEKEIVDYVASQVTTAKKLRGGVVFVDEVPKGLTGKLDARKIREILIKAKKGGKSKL

COc1c(Cl)ccc(Cl)c1C(=O)O
outcome [1]: inactive
outcome [2]: inactive

CC(=O)S[C@@H]1CC2=CC(=O)CC[C@]2(C)[C@H]2CC[C@@]3(C)[C@@H](CC[C@@]34CCC(=O)O4)[C@H]12
outcome [3]: inactive
outcome [2]: inactive
outcome [4]: inactive
outcome [5]: inactive

c1ccc(Nc2ccccc2)cc1
outcome [3]: inactive
AC50 [2]: 30.3 µM (active)
outcome [6]: inactive

CC1(C)C(C=C(Cl)Cl)C1C(=O)OCc1cccc(Oc2ccccc2)c1 (stereo not given)
AC50 [1]: 3.97 µM (active)
outcome [3]: inactive
outcome [7]: inactive
outcome [4]: inactive
outcome [5]: inactive

CCNc1nc(N)nc(Cl)n1
outcome [8]: inactive
outcome [9]: inactive
outcome [10]: inactive
outcome [3]: inactive
outcome [2]: inactive

CC(=O)[C@H]1CC[C@H]2[C@@H]3CCC4=CC(=O)CC[C@]4(C)[C@H]3CC[C@]12C
outcome [3]: inactive
outcome [2]: inactive

S=C(S)NCCNC(=S)S.[Mn+2].[S-]C([S-])=NCCN=C([S-])[S-].[Zn+2]
outcome [8]: inactive
outcome [9]: inactive
outcome [10]: inactive
AC50 [3]: 1.19 µM (active)
AC50 [2]: 0.00112 µM (active)
outcome [2]: inactive
AC50 [11]: 9.92 µM (active)
AC50 [12]: 83.4 µM (active)
AC50 [13]: 50 µM (active)
outcome [14]: inactive
outcome [15]: inactive
outcome [16]: inactive
AC50 [6]: 22.6 µM (active) [middle of 4 runs]
outcome [6]: inactive

Cc1nn(C)c(Oc2ccccc2)c1C=NOCc1ccc(C(=O)OC(C)(C)C)cc1
AC50 [8]: 0.0118 µM (active)
AC50 [9]: 0.128 µM (active)
AC50 [10]: 0.0589 µM (active)
AC50 [2]: 2.45 µM (active)

N#CSCSc1nc2ccccc2s1
AC50 [8]: 17.2 µM (active)
AC50 [9]: 15.2 µM (active)
AC50 [10]: 16.4 µM (active)
AC50 [2]: 0.11 µM (active)
AC50 [6]: 435 nM (active)

C[C@]12CC[C@@H]3c4ccc(O)cc4C[C@@H](CCCCCCCCCS(=O)CCCC(F)(F)C(F)(F)F)[C@H]3[C@@H]1CC[C@@H]2O (stereo not given in full)
outcome [2]: inactive

CCCOC(=O)c1ccc(C(=O)OCCC)nc1
outcome [1]: inactive
AC50 [2]: 3.83 µM (active)
outcome [6]: inactive

S=C([S-])NCCNC(=S)[S-].[Mn+2]
AC50 [8]: 88.1 µM (active)
outcome [9]: inactive
outcome [10]: inactive
outcome [3]: inactive
outcome [2]: inactive
outcome [6]: inactive

O=C(c1ccc(O)cc1O)c1ccc(O)cc1O
AC50 [8]: 51.1 µM (active)
AC50 [9]: 18.5 µM (active)
outcome [2]: inactive
AC50 [6]: 47200 nM (active)
AC50 [7]: 0.133 µM (active)
AC50 [17]: 2.75 µM (active)
AC50 [5]: 1.38 µM (active)

CCN(CC)C(=O)c1cccc(C)c1
outcome [1]: inactive
outcome [2]: inactive

O=C(O)c1ccccc1
outcome [2]: inactive

C[C@]12C[C@H](O)[C@H]3[C@@H](CCC4=CC(=O)CC[C@@]43C)[C@@H]1CC[C@@H]2C(=O)CO
AC50 [8]: 77 µM (active)
AC50 [9]: 81.5 µM (active)
AC50 [10]: 93.8 µM (active)
outcome [3]: inactive
outcome [2]: inactive

CCOC(=O)COc1cc(-n2ncc(C(F)(F)F)c(C)c2=O)c(F)cc1Cl
outcome [1]: inactive
outcome [2]: inactive

CCOC(=O)c1ccc(O)cc1
outcome [3]: inactive
outcome [2]: inactive

CCOC(=O)NCCOc1ccc(Oc2ccccc2)cc1
AC50 [1]: 20 µM (active)
outcome [2]: inactive
